Experimental data reported in PubChem BioAssay (Tox21).
“And” between values parts separate entries of the source, which are not always exact repeats. Equal entries are not always repeated. A number with no mark means an inactive call. Inconclusive results are not listed. A call without a number means that no potency is given here. The source made the active and inactive calls. The call rests on the fitted dose curve.

How the values were obtained:
[1] = target: Acetylcholinesterase (Homo sapiens) (UniProt P22303); assay: Acetylcholinesterase (AChE) small molecule antagonists: colormetric cell-based qHTS assay (AID 1347395); further: nearly all actives have a fitted effect of over 30% in size; further: potency means the concentration at half of the fitted maximal effect
Summary of the method: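 Cells (SH-SY5Y, 2,000 per well) are seeded and left overnight at 37 C. Compound is added for 30 min, then DTNB and acetylthiocholine for a further 90 min at 37 C before absorbance-based thiocholine detection.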

[2] = target: Acetylcholinesterase (Homo sapiens) (UniProt P22303); assay: Acetylcholinesterase (AChE) small molecule antagonists: enzyme-based qHTS assay (AID 1347397); details: Potency: AChE enzyme activity inhibition; outcome: AChE enzyme activity inhibition; further: nearly all actives have a fitted effect of over 55% in size; further: potency means the concentration at half of the fitted maximal effect
Summary of the method: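 Recombinant human AChE (50 mU/mL) preincubated with compound 30 min at room temperature; acetylthiocholine plus DTNB then added, and thiocholine formation read colorimetrically after 10 min at room temperature. DMSO served as vehicle control.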

[3] = target: Acetylcholinesterase (Homo sapiens) (UniProt P22303); assay: Acetylcholinesterase (AChE) small molecule antagonists: fluorescence cell-based qHTS assay (AID 1347398); details: Potency: AChE activity; outcome: AChE activity; further: nearly all actives have a fitted effect of over 50% in size; further: potency means the concentration at half of the fitted maximal effect
Summary of the method: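 SH-SY5Y cells (2000/well), attached overnight, incubated with compound 30 min at 37 C. Acetylthiocholine plus Thiolite Green then added for 40 min at room temperature. Thiocholine fluorescence (Ex/Em 490/520 nm) reports cellular AChE activity.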

[4] = target: Acetylcholinesterase (Homo sapiens) (UniProt P22303); assay: Acetylcholinesterase (AChE) small molecule antagonists: enzyme-based qHTS assay with human liver microsomes (AID 1347399); details: Potency: qHTS inhibition; outcome: qHTS inhibition; further: nearly all actives have a fitted effect of over 60% in size
Summary of the method: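 Recombinant human AChE (50 mU/mL in the enzyme mix) and human liver microsomes (0.25 mg/mL final) were preincubated with compound and NADPH (0.25 mg/mL final) for 30 min at 37 C. Acetylthiocholine/DTNB was then added; thiocholine was read colorimetrically after 10 min at room temperature.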

Sequence of Acetylcholinesterase (Homo sapiens) (P22303 whole entry, looked up): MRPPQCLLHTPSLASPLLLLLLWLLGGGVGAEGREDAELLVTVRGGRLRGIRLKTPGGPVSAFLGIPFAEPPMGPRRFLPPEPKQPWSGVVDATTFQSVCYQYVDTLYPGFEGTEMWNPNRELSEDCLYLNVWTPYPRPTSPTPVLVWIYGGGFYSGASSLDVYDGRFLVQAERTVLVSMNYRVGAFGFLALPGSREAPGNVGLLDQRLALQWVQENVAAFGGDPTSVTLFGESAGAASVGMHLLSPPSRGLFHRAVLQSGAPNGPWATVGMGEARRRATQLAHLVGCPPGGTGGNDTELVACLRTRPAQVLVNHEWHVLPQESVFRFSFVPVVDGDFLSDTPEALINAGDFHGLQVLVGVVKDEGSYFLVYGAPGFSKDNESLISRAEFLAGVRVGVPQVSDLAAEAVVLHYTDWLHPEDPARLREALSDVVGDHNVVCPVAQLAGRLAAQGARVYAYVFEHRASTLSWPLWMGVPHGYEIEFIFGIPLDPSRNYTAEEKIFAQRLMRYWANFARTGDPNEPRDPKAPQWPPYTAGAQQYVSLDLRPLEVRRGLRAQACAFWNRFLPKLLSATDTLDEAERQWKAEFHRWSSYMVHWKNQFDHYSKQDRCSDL

Row | Compound | Potency [1] | Potency [2] | Potency [3] | Potency [4] | activity, negative = inhibition [1] | activity change, negative = inhibition [2] | activity change, negative = inhibition [3] | activity change, negative = inhibition [4]
1 | CCCc1c(OCCCCc2nn[nH]n2)ccc(C(C)=O)c1O | inactive | inactive | inactive | inactive | – | – | – | –
2 | C=CC(=O)OCCOCCOCCOCCOC(=O)C=C | inactive | inactive | inactive | inactive | – | – | – | –
3 | c1ccc2ccccc2c1 | inactive | inactive | inactive | inactive | – | – | – | –
4 | CC(C)C(=O)c1ccccc1 | inactive | inactive | inactive | inactive | – | – | – | –
5 | CC(C)(C)C(=O)C1C(=O)c2ccccc2C1=O | inactive | inactive | inactive | inactive | – | – | – | –
6 | CC1=C(C)S(=O)(=O)CCS1(=O)=O | inactive | inactive | inactive | inactive | – | – | – | –
7 | Cc1ccc(Cl)c(N)c1Cl | inactive | inactive | inactive | inactive | – | – | – | –
8 | C1COCCO1 | inactive | inactive | inactive | inactive | – | – | – | –
9 | O=C1OC(=O)c2cccc3cccc1c23 | inactive | inactive | inactive | inactive | – | – | – | –
10 | CC1(C)CCC[C@]2(C)[C@H]3CC(=O)O[C@]3(C)CC[C@@H]12 | inactive | inactive | inactive | inactive | – | – | – | –
11 | CCCCCCCCCCCC | inactive | inactive | inactive | inactive | – | – | – | –
12 | O=C(CCc1ccc(O)cc1)c1c(O)cc(O)cc1O | inactive | 57.7 µM (active) | inactive | inactive | – | – | – | –
13 | OCC1CCC(CO)CC1 (stereo not given) | inactive | inactive | inactive | inactive | – | – | – | –
14 | Nc1nc2c(ncn2COC(CO)CO)c(=O)[nH]1 | inactive | inactive | inactive | inactive | – | – | – | –
15 | CCCCC(CC)COC(=O)CC#N (stereo not given) | inactive | inactive | inactive | inactive | – | – | – | –
16 | CNS(=O)(=O)CCc1ccc2[nH]cc(C3CCN(C)CC3)c2c1 | inactive | inactive | inactive | inactive | – | – | – | –
17 | CCCCCC/C=C/C(=O)OC | inactive | inactive | inactive | inactive | – | – | – | –
18 | CC(=O)OCc1ccc2c(c1)OCO2 | inactive | inactive | inactive | inactive | – | – | – | –
19 | CCc1nn(C2CCCCC2)c2cc(C3(C#N)CCC(C(=O)O)CC3)ccc12 (stereo not given) | inactive | inactive | inactive | inactive | – | – | – | –
20 | SC1CCCC1 | inactive | inactive | inactive | inactive | – | – | – | –

Row | Compound | Potency [1] | Potency [2] | Potency [3] | Potency [4] | activity, negative = inhibition [1] | activity change, negative = inhibition [2] | activity change, negative = inhibition [3] | activity change, negative = inhibition [4]
21 | CCCCCC(=O)O | inactive | inactive | inactive | inactive | – | – | – | –
22 | CC(=O)Oc1cccc2c1C(=O)c1c(OC(C)=O)cc(C(=O)O)cc1C2=O | inactive | inactive | inactive | inactive | – | – | – | –
23 | CCN(CC)c1ccc(C(=C2C=CC(=[N+](CC)CC)C=C2)c2ccc(S(=O)(=O)O)cc2S(=O)(=O)[O-])cc1 | inactive | inactive | inactive | inactive | – | – | – | –
24 | CCc1cc2cc(OC)c(OC)cc2c(Cc2ccccc2)n1 | inactive | inactive | inactive | inactive | – | – | – | –
25 | OCCCCCCCl | inactive | inactive | inactive | inactive | – | – | – | –
26 | CCC(=O)Oc1ccc(/C(CC)=C(\CC)c2ccc(OC(=O)CC)cc2)cc1 | inactive | inactive | inactive | inactive | – | – | – | –
27 | CC(O)COCC(C)O (stereo not given) | inactive | inactive | inactive | inactive | – | – | – | –
28 | C[C@H](CCC(=O)O)[C@H]1CC[C@H]2[C@@H]3CC[C@@H]4C[C@H](O)CC[C@]4(C)[C@H]3C[C@H](O)[C@]12C | inactive | inactive | inactive | inactive | – | – | – | –
29 | Nc1nc(F)nc2c1ncn2[C@@H]1O[C@H](CO)[C@@H](O)[C@@H]1O | inactive | inactive | inactive | inactive | – | – | – | –
30 | Oc1c(Cl)cc(Cl)cc1Sc1cc(Cl)cc(Cl)c1O | inactive | 40 µM (active) and 72.2 µM (active) and 56.4 µM (active) | inactive | inactive | – | – | – | –
31 | CC(C)(C)CC(C)(C)c1ccc(Nc2ccc(C(C)(C)CC(C)(C)C)cc2)cc1 | – | – | – | – | -3.03% [at 10.5 µM] | -6.81% [at 10.5 µM] | -4.09% [at 10.5 µM] | 0.323% [at 10.5 µM]
32 | Cc1ccccc1C(=O)Nc1ccc(C(=O)N2CCCC(O)c3cc(Cl)ccc32)c(C)c1 (stereo not given) | inactive | inactive | inactive | inactive | – | – | – | –
33 | CCCN1C=CN(C)C1 | inactive | inactive | inactive | inactive | – | – | – | –
34 | C=CC(=O)OCCOC1C2CCC1C1CC=CC12 (stereo not given) | – | – | – | – | 0.351% [at 23.6 µM] | 0.411% [at 23.6 µM] | -2.44% [at 23.8 µM] | 0.164% [at 23.6 µM]
35 | CCC(C)(C)c1cc(O)c(C(C)(C)CC)cc1O | inactive | inactive | inactive | inactive | – | – | – | –
36 | CN1C(=O)CC(c2ccccc2)C1=O (stereo not given) | inactive | inactive | inactive | inactive | – | – | – | –
37 | Cc1ccccc1C(OCCN(C)C)c1ccccc1 (stereo not given) | inactive | inactive | inactive | inactive | – | – | – | –
38 | CN1C(CCl)Nc2cc(Cl)c(S(N)(=O)=O)cc2S1(=O)=O (stereo not given) | inactive | inactive | inactive | inactive | – | – | – | –
39 | CC(C)(C)NCCO | inactive | inactive | inactive | inactive | – | – | – | –
40 | CCCCCCCCCCCCSC#N | inactive | inactive | inactive | inactive | – | – | – | –

Row | Compound | Potency [1] | Potency [2] | Potency [3] | Potency [4] | activity, negative = inhibition [1] | activity change, negative = inhibition [2] | activity change, negative = inhibition [3] | activity change, negative = inhibition [4]
41 | CC(C)(CO)CO | inactive | inactive | inactive | inactive | – | – | – | –
42 | Cc1cc2nc(N)sc2cc1C | inactive | inactive | inactive | inactive | – | – | – | –
43 | CCCCc1nc(Cl)c(CO)n1Cc1ccc(-c2ccccc2-c2nn[nH]n2)cc1 | inactive | inactive | inactive | inactive | – | – | – | –
44 | CCCCCN(CCCOC)C(=O)C(CCC(=O)O)NC(=O)c1ccc(Cl)c(Cl)c1 (stereo not given) | inactive | inactive | inactive | inactive | – | – | – | –
45 | CN(C)CCOC(=O)C(c1ccccc1)C1(O)CCCC1 (stereo not given) | inactive | inactive | inactive | inactive | – | – | – | –
46 | CC(C)c1ccc(C(C)C)cc1 | inactive | inactive | inactive | inactive | – | – | – | –
47 | COC(=O)c1ccc(C)cc1C1=NC(C)(C(C)C)C(=O)N1 (stereo not given) | inactive | inactive | inactive | inactive | – | – | – | –
48 | NS(=O)(=O)O | inactive | inactive | inactive | inactive | – | – | – | –
49 | O=C(c1ccccc1)c1ccc(O)cc1O | inactive | inactive | inactive | inactive | – | – | – | –
50 | C/C=C(\C)C(=O)OCCC(C)CCC=C(C)C (stereo not given) | inactive | inactive | inactive | inactive | – | – | – | –
51 | CCCCCCC(=O)c1ccccc1 | inactive | inactive | inactive | inactive | – | – | – | –
52 | Cc1ccc(C(=O)c2ccc(CC(=O)O)n2C)cc1 | inactive | inactive | inactive | inactive | – | – | – | –
53 | C[Si](C)O[Si](C)C | inactive | inactive | inactive | inactive | – | – | – | –
54 | COCCOC(=O)CC#N | inactive | inactive | inactive | inactive | – | – | – | –
55 | CNC(=O)Nc1ccc(Cl)c(Cl)c1 | inactive | inactive | inactive | inactive | – | – | – | –
56 | CCCCCCC | inactive | inactive | inactive | inactive | – | – | – | –
57 | Cc1nc2sccn2c(=O)c1CCN1CCC(=C(c2ccc(F)cc2)c2ccc(F)cc2)CC1 | 30.9 µM (active) | 38.9 µM (active) | 15.5 µM (active) | inactive | – | – | – | –
58 | Cc1c(Nc2ncccc2C(=O)O)cccc1C(F)(F)F | inactive | inactive | inactive | inactive | – | – | – | –
59 | Cc1c(N(C)C)c(=O)n(-c2ccccc2)n1C | inactive | inactive | inactive | inactive | – | – | – | –
60 | C=C1C[C@H]2[C@@H]3C=C(C)C4=CC(=O)CC[C@]4(C)[C@H]3CC[C@]2(C)[C@@]1(OC(C)=O)C(C)=O | inactive | inactive | inactive | inactive | – | – | – | –
